In PubChem BioAssay (EPA / NIEHS):
“And” between values parts separate entries of the source, which are not always exact repeats. Equal entries are not always repeated. Where a structure was tested more than once in an assay, its records may differ in their call. The source made the active and inactive calls. The calls were made as follows: active = hit-call score of the fitted dose curve at least 0.9, where 1 is the maximum; inactive = score below 0.9.

Columns and labels:
[1] = read-out: TIMP metallopeptidase inhibitor 2 (TIMP2), TIMP2 (gene 7077); assay: BSK_KF3CT_TIMP2: BioMAP Diversity Plus: KF3CT Assay for TIMP metallopeptidase inhibitor 2 (TIMP2) Biomarker Activity (AID 2283071); settings: primary human keratinocytes with fibroblasts; actives raise or lower the signal
In short: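 Co-culture of human primary keratinocytes and foreskin fibroblasts, measured 24 h after chemical dosing. TIMP-2 quantified by ELISA and fitted in both directions relative to DMSO. Cytotoxicity checked in parallel cultures by SRB total-protein staining.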

[2] = read-out: C-C motif chemokine 2 (Homo sapiens) (UniProt P13500); assay: BSK_KF3CT_MCP1: BioMAP Diversity Plus: KF3CT Assay for Monocyte Chemoattractant Protein 1 (MCP1/CCL2) Biomarker Activity (AID 2283073); settings: primary human keratinocytes with fibroblasts; actives raise or lower the signal
In short: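 Keratinocytes and foreskin fibroblasts were co-cultured, dosed with chemical, and sampled 24 h later. MCP-1 was quantified by ELISA, and the endpoint was analyzed with bidirectional fitting using DMSO as negative control.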

[3] = read-out: Matrix Metallopeptidase 9 (MMP9), MMP9 (gene 4318); assay: BSK_KF3CT_MMP9: BioMAP Diversity Plus: KF3CT Assay for Matrix Metallopeptidase 9 (MMP9) Biomarker Activity (AID 2283074); settings: primary human keratinocytes with fibroblasts; actives raise or lower the signal;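 as to AC50: MMP9 protein level quantified by ELISA in the co-culture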
In short: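 Keratinocyte plus foreskin fibroblast human primary skin co-culture was dosed with chemical and MMP-9 was quantified by ELISA 24 h later. Bidirectional curve fitting used DMSO as negative control and activity baseline.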

[4] = read-out: urokinase plasminogen activator (uPA), PLAU (gene 5328); assay: BSK_KF3CT_uPA: BioMAP Diversity Plus: KF3CT Assay for urokinase plasminogen activator (uPA) Biomarker Activity (AID 2283075); settings: primary human keratinocytes with fibroblasts; actives raise or lower the signal
In short: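 Human keratinocyte plus foreskin fibroblast primary co-culture exposed to chemical for 24 h. uPA levels were quantified by ELISA, and activity was fitted bidirectionally against a DMSO negative-control baseline.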

CD40, CD40 (gene 958) [5] = assay: BSK_LPS_CD40: BioMAP Diversity Plus: LPS Assay for CD40 Biomarker Activity (AID 2283076); settings: primary human HUVEC with PBMC; actives raise or lower the signal
In short: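 CD40 signal, measured by ELISA, is fitted in both directions relative to DMSO vehicle. The system is an LPS-driven human vascular primary co-culture of endothelial cells and PBMC, sampled 24 h after compound addition.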

[6] = read-out: E-selectin (Homo sapiens) (UniProt P16581); assay: BSK_LPS_Eselectin: BioMAP Diversity Plus: LPS Assay for Eselectin Biomarker Activity (AID 2283077); settings: primary human HUVEC with PBMC; actives raise or lower the signal
In short: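 Signal of E-selectin, detected by ELISA, served as the endpoint; cells were umbilical vein endothelium with PBMC, read 24 h after treatment. DMSO defined baseline, and both increases and decreases were fitted.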

[7] = read-out: Interleukin-8 (IL8), CXCL8 (gene 3576); assay: BSK_LPS_IL8: BioMAP Diversity Plus: LPS Assay for Interleukin-8 (IL8) Biomarker Activity (AID 2283078); settings: primary human HUVEC with PBMC; actives raise or lower the signal
In short: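 Endothelial cells and PBMC from human donors are co-cultured, treated with chemicals and LPS, then assayed for IL-8 by ELISA after 24 h. Parallel SRB staining (0.1% SRB after 10% TCA fixation, 560 nm) flags cytotoxicity.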

[8] = BSK_LPS_SRB: Viability Assessment in the BioMAP Diversity Plus: LPS Assay (AID 2283079); settings: primary human HUVEC with PBMC;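 also: total protein by sulforhodamine B absorbance as a cytotoxicity measure; measured one day after compound addition; fitted in both directions against DMSO so loss or gain of signal counts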
In short: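 Overt cytotoxicity was gauged by sulforhodamine B total-protein staining in a primary human vascular endothelial and mononuclear cell co-culture 24 h post-dosing. Activity was fitted in both directions relative to DMSO.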

[9] = read-out: Interleukin-1 alpha (IL1a), IL1A (gene 3552); assay: BSK_LPS_IL1a: BioMAP Diversity Plus: LPS Assay for Interleukin-1 alpha (IL1a) Biomarker Activity (AID 2283080); settings: primary human HUVEC with PBMC; actives raise or lower the signal
In short: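 Measured: IL-1 alpha via ELISA at 24 h in LPS-activated human umbilical vein endothelium–PBMC co-culture. Baseline: DMSO, bidirectional fitting.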

[10] = read-out: Monocyte Chemoattractant Protein-1 (MCP1), CCL2 (gene 6347); assay: BSK_LPS_MCP1: BioMAP Diversity Plus: LPS Assay for Monocyte Chemoattractant Protein-1 (MCP1) Biomarker Activity (AID 2283081); settings: primary human HUVEC with PBMC; actives raise or lower the signal;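 as to AC50: secreted MCP-1 protein quantified by ELISA in culture supernatant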
In short: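 LPS-stimulated HUVEC/PBMC co-culture; chemical, 24 h; MCP-1 by ELISA; bidirectional fit vs DMSO; cytotoxicity via SRB (0.1% stain, 10% TCA fix, 560 nm) in parallel wells.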

[11] = BSK_LPS_PGE2: BioMAP Diversity Plus: LPS Assay for Prostaglandin E2 (PGE2) Biomarker Activity (AID 2283082); settings: primary human HUVEC with PBMC; actives raise or lower the signal;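 as to AC50: secreted prostaglandin E2 measured by ELISA in LPS-stimulated co-culture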
In short: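 HUVEC plus human PBMC co-culture stimulated with LPS; secreted PGE2 quantified by ELISA 24 h after chemical dosing. Activity fitted bidirectionally against DMSO baseline; parallel SRB staining (0.1% SRB after 10% TCA fixation, 560 nm) flags overt cytotoxicity.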

[12] = read-out: Macrophage colony-stimulating factor (MCSF), CSF1 (gene 1435); assay: BSK_LPS_MCSF: BioMAP Diversity Plus: LPS Assay for Macrophage colony-stimulating factor (MCSF) Biomarker Activity (AID 2283083); settings: primary human HUVEC with PBMC; actives raise or lower the signal
In short: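 Compound is added to a human vascular primary co-culture of umbilical vein endothelium and blood mononuclear cells. After 24 h, M-CSF is quantified by ELISA. Signal changes are fitted in both directions against DMSO.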

[13] = read-out: Tissue Factor, F3 (gene 2152); assay: BSK_LPS_TissueFactor: BioMAP Diversity Plus: LPS Assay for Tissue Factor Biomarker Activity (AID 2283084); settings: primary human HUVEC with PBMC; actives raise or lower the signal
In short: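 In this co-culture system of umbilical vein endothelium with PBMC, stimulated with LPS, cell-surface CD142 is detected by ELISA at 24 h. Endpoint values derive from bidirectional fitting, DMSO serving as baseline.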

[14] = read-out: Tumor necrosis factor (Homo sapiens) (UniProt P01375); assay: BSK_LPS_TNFa: BioMAP Diversity Plus: LPS Assay for Tumour Necrosis Factor alpha (TNFa) Biomarker Activity (AID 2283085); settings: primary human HUVEC with PBMC; actives raise or lower the signal
In short: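 Human umbilical vein endothelial cells co-cultured with PBMC and stimulated with LPS. TNFa was measured by ELISA 24 h after chemical dosing, fitted bidirectionally relative to DMSO.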

[15] = read-out: Vascular cell adhesion molecule 1 (VCAM1), VCAM1 (gene 7412); assay: BSK_LPS_VCAM1: BioMAP Diversity Plus: LPS Assay for Vascular cell adhesion molecule 1 (VCAM1) Biomarker Activity (AID 2283086); settings: primary human HUVEC with PBMC; actives raise or lower the signal
In short: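 Human umbilical vein endothelial cells co-cultured with PBMC and stimulated with LPS; VCAM-1 measured by ELISA 24 h after dosing. Bidirectional curve fitting against DMSO baseline; cytotoxicity tracked in parallel by SRB total-protein staining.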

CD38, CD38 (gene 952) = assay: BSK_SAg_CD38: BioMAP Diversity Plus: SAg Assay for CD38 Biomarker Activity (AID 2283087); settings: primary human HUVEC with PBMC; actives raise or lower the signal
In short: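 Human HUVEC plus PBMC co-culture stimulated with superantigen; CD38 measured by ELISA 24 h after chemical dosing. Fluorescence read-out, bidirectional fit against DMSO; cytotoxicity tracked in parallel by SRB and Alamar Blue.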

CD40, CD40 (gene 958) [16] = assay: BSK_SAg_CD40: BioMAP Diversity Plus: SAg Assay for CD40 Biomarker Activity (AID 2283088); settings: primary human HUVEC with PBMC; actives raise or lower the signal
In short: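 Fluorescence ELISA read-out of CD40 from umbilical vein endothelium plus peripheral blood mononuclear cells, sampled 24 h after dosing. Values come from bidirectional curve fitting with DMSO as baseline.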

CD69, CD69 (gene 969) = assay: BSK_SAg_CD69: BioMAP Diversity Plus: SAg Assay for CD69 Biomarker Activity (AID 2283089); settings: primary human HUVEC with PBMC; actives raise or lower the signal;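 as to AC50: cell surface CD69 protein quantified by ELISA with fluorescence detection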
In short: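 ELISA, fluorescence read-out: CD69 on human umbilical vein endothelial cell + PBMC co-culture, 24 h post-dosing. Gain or loss of signal fitted bidirectionally against DMSO baseline.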

[17] = read-out: Monocyte Chemoattractant Protein-1 (MCP1), CCL2 (gene 6347); assay: BSK_SAg_MCP1: BioMAP Diversity Plus: SAg Assay for Monocyte Chemoattractant Protein-1 (MCP1) Biomarker Activity (AID 2283090); settings: primary human HUVEC with PBMC; actives raise or lower the signal
In short: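 MCP-1 levels in the endothelial–PBMC SAg co-culture were quantified by ELISA at 24 h post-dosing; both increases and decreases versus DMSO scored. Cytotoxicity monitored by SRB total protein in parallel cultures.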

[18] = read-out: Transforming growth factor beta 1 (TGFb1), TGFB1 (gene 7040); assay: BSK_KF3CT_TGFb1: BioMAP Diversity Plus: KF3CT Assay for Transforming growth factor beta 1 (TGFb1) Biomarker Activity (AID 2283072); settings: primary human keratinocytes with fibroblasts; actives raise or lower the signal
In short: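 Human keratinocyte/foreskin fibroblast co-culture; TGF-b1 measured by ELISA 24 h after dosing, fitted bidirectionally versus DMSO. Cytotoxicity checked in parallel cultures by total protein (SRB staining, 560 nm).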

Measured: AC50

Tumor necrosis factor (Homo sapiens), sequence (P01375 whole entry, looked up): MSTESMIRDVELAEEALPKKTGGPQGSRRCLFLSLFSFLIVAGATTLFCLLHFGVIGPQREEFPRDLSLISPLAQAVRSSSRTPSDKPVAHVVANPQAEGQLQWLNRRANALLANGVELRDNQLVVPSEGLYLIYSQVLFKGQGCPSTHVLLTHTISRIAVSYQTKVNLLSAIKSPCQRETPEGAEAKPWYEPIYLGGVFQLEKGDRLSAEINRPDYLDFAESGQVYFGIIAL
E-selectin (Homo sapiens), sequence (P16581 whole entry, looked up): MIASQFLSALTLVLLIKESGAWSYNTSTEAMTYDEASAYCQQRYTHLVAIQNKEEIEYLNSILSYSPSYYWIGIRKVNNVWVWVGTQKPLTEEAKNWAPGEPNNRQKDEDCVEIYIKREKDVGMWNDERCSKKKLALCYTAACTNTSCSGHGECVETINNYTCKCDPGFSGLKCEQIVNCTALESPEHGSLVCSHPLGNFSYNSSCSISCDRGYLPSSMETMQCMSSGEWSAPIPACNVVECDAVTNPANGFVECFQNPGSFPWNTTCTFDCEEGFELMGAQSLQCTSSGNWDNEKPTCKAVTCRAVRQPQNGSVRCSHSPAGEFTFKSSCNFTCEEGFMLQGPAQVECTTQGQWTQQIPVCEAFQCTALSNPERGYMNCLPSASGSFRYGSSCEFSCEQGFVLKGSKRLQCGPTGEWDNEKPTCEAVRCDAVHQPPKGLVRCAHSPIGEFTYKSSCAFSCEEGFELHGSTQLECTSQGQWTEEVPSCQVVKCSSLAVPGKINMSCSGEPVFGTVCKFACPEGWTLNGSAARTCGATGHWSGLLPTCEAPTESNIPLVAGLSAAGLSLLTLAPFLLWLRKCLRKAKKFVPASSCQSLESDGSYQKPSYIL

CC(C)CCCC(C)(C)O
not listed: [18]
inactive: all other assays above

COc1ccccc1NC(=O)CC(C)=O
not listed: CD40, CD40 (gene 958) [5]
inactive: all other assays above

C=CC(=O)OCC(CO)(COC(=O)C=C)COC(=O)C=C
active: [1] 529 nM | [18] 415 nM | [2] 5440 nM | [3] 400 nM | [4] 685 nM | [6] 311 nM | [7] 3970 nM | [8] 749 nM | [9] 404 nM | [10] 81.6 nM | [11] 118 nM | [12] 379 nM | [13] 576 nM | [14] 163 nM | [15] 140 nM | CD38, CD38 (gene 952) 340 nM | CD40, CD40 (gene 958) [16] 696 nM | CD69, CD69 (gene 969) 384 nM | [17] 686 nM

OCC(F)(OC(F)(F)C(F)(OC(F)(F)C(F)(F)C(F)(F)F)C(F)(F)F)C(F)(F)F (configuration not stated)
inactive: [2] | [7] | [8] | [10] | [12] | [13] | [15] | CD38, CD38 (gene 952)
active: [1] 5.58 µM and 5.62 µM | [2] 5140 nM | [3] 5.19 µM and 3.33 µM | [4] 5.49 µM and 3.33 µM | [6] 5.03 µM and 3.77 µM | [9] 5.01 µM and 4.53 µM | [11] 5.49 µM and 5.04 µM | [14] 5.64 µM and 5.47 µM | [15] 5050 nM | CD40, CD40 (gene 958) [16] 2.38 µM and 2.34 µM | CD69, CD69 (gene 969) 3.33 µM and 713 nM | [17] 2.27 µM and 1.92 µM

CC(=O)c1ccc(C)cc1
not listed: CD40, CD40 (gene 958) [5] | [18]
inactive: all other assays above

O=C(O)C(F)(F)OC(F)(F)C(F)(F)OC(F)(F)C(F)(F)C(F)(F)C(F)(F)F
active: [8] 51000 nM | [11] 15 µM and 11.1 µM | [15] 24400 nM | CD38, CD38 (gene 952) 41900 nM | CD40, CD40 (gene 958) [16] 44000 nM | CD69, CD69 (gene 969) 34200 nM
inactive: [1] | [2] | [3] | [4] | [6] | [7] | [8] | [9] | [10] | [12] | [13] | [14] | [15] | CD38, CD38 (gene 952) | CD40, CD40 (gene 958) [16] | CD69, CD69 (gene 969) | [17]

C=C(F)C(=O)OC(C(F)(F)F)C(F)(F)F
not listed: CD40, CD40 (gene 958) [5] | [18]
inactive: all other assays above

C=C(C)C(=O)OCCC(F)(F)C(F)(F)C(F)(F)C(F)(F)C(F)(F)C(F)(F)C(F)(F)C(F)(F)F
inactive: [1] | [2] | [3] | [4] | [6] | [7] | [8] | [9] | [10] | [11] | [12] | [13] | [14] | [15] | CD38, CD38 (gene 952) | CD40, CD40 (gene 958) [16] | CD69, CD69 (gene 969) | [17]
active: [15] 1220 nM

CCOC(=O)CCCCCCCCC(=O)OCC
not listed: CD40, CD40 (gene 958) [5]
inactive: all other assays above

c1ccc(OCCOc2ccccc2)cc1
inactive: [1] | [2] | [3] | [4] | [6] | [7] | [8] | [9] | [10] | [11] | [12] | [13] | [14] | [15] | CD38, CD38 (gene 952) | CD40, CD40 (gene 958) [16] | CD69, CD69 (gene 969) | [17]
active: [13] 5170 nM | CD38, CD38 (gene 952) 1490 nM

CCn1cc(C(=O)O)c(=O)c2ccc(C)nc21
not listed: CD40, CD40 (gene 958) [5] | [18]
inactive: all other assays above
